From PubChem BioAssay AID2685 (National Center for Advancing Translational Sciences (NCATS), 2010) come the findings set out here.

Molecules are shown by their SMILES. Screen size: about 320,000 compounds; about 2,100 (0.66%) were called active. Inconclusive results (about 53%) are left out. Calls come from the whole dose curve; as a rule, active = well fitted inhibition curve with a large enough effect in the signal ratio, with a control signal flat (not every such curve was filed as active); inconclusive = small, poorly fitted or top-dose-only effect, or effect the other way, or a change in a side signal; inactive = flat fitted curve, though single readings scatter; the % refers to the signal ratio. The list comes from a sample in which actives are over-represented; it also holds similar structures and randomly drawn compounds.
Potency is the fitted concentration of half-maximal effect.

This test is described as follows: qHTS Assay for Lipid Storage Modulators in Drosophila S3 Cells.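 For cell number change: cells counted by Cell Tracker Red CMTPX staining in the red channel.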 For lipid storage change, negative = inhibition: % is set by controls: 0 for no effect and ±100 for the full control effect. The following applies: BODIPY lipid droplet fluorescence, 18-24 h, cells fed with added oleic acid; cell number change: measured here: cell count max response; series mostly up to 46.1 µM; lipid storage change, negative = inhibition: at the top concentration. Put shortly: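 Drosophila S3 cells got compounds at several concentrations plus oleic acid (400 uM solution). Laser-scanning cytometry with 488 nm excitation read lipid droplets at 500-530 nm and cells at 575-640 nm. Percent activity was relative to 20 uM Triacsin C.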
In general terms: In qHTS, concentration-response curves come from the screen itself.
Take `CN1CCN(c2ncnc3sc(-c4ccccc4)cc23)CC1`: the “lipid storage change, negative = inhibition” value is 15% (inactive) and the cell number change was 24.2%. Turning to `O=C(Nc1cc(Cl)cc(Cl)c1)C1CCCC1`, the Potency was 20.6 µM (active) and the cell number change was -3.7%.

`CCCOc1ccc(C(C)=O)cc1CC(C(=O)OCC)C(=O)OCC`: the “lipid storage change, negative = inhibition” value is 0.302% (inactive) and the cell number change is 1.14%.

Regarding `Cc1nn(C(C)CC(=O)O)c(C)c1C` (centres undefined), the Potency is 23.1 µM (active). For `Cc1ccc(Nc2ccccc2)nn1`, the “lipid storage change, negative = inhibition” value is 5.52% (inactive) and the cell number change came out at 17%. Consider `C=CCn1c(C)c(C(C)=O)c(N2CCOCC2)nc1=S`, for which the Potency is 23.1 µM (active) and the cell number change is -4.96%. Take `CC(C)NC(=O)CN(C)S(=O)(=O)c1ccc(F)cc1`: the “lipid storage change, negative = inhibition” value is -5.26% (inactive) and the cell number change came to 0.117%. The matching figures for `Cc1cc(C(=O)N2CCN(S(=O)(=O)c3ccccc3)CC2)c(C)o1`: 21.7% (inactive) and 15.7%. As to `CCOC(=O)C1=C(CS(=O)(=O)c2ccccc2)NC(=O)NC1c1cccc(OC)c1` (centres undefined), the “lipid storage change, negative = inhibition” value is 8.29% (inactive) and the cell number change was 15.2%. With `Cn1c(C(=O)NCCC2=CCCCC2)cc2c(=O)n3ccccc3nc21`, the result was inactive. Turning to `Clc1ccc(CNC2CCCC2)cc1`, the Potency is 20.6 µM (active) and the cell number change was -30.8%. As to `O=C(Cc1ccccc1)NCc1n[nH]c(=S)n1-c1ccc(Br)cc1`, the “lipid storage change, negative = inhibition” value was 1.65% (inactive) and the cell number change was 12.1%.

Regarding `COCCNC(=O)CSc1nnc(NC(=O)C2CC(=O)N(c3ccccc3OC)C2)s1` (centres undefined), the “lipid storage change, negative = inhibition” value is 10.5% (inactive) and the cell number change was 3.03%. For `CC1CCN(C(=O)c2ccccc2NS(=O)(=O)c2ccccc2)CC1`, in that order: -2.04% (inactive) and 7.63%.

In the case of `CCN1CCCC1CNC(=O)C(=O)NC` (centres undefined), the “lipid storage change, negative = inhibition” value is -3.62% (inactive) and the cell number change was 1.27%. The matching figures for `COc1ccc(OC)c(NC(=O)CCN2CCCCC2)c1`: -44.8% (inactive) and -3.94%. Regarding `Cc1ccc(S(=O)(=O)N(C)C)cc1NS(=O)(=O)c1ccc(Cl)s1`, the Potency was 6.51 µM (active) and the cell number change was 0.163%. On to `O=[N+]([O-])c1ccc(Oc2ccc(OCc3ccccc3)cc2)nc1`, for which the “lipid storage change, negative = inhibition” value is -0.254% (inactive) and the cell number change was -9.11%. For `CCN(CC)C(=O)Oc1ccc(Cl)c2cccnc12`, in that order: 4.69% (inactive) and -13.1%.

With `CCN(CC)c1ccc(/C=N/NC(=S)NCc2ccccc2)c(O)c1`, the Potency is 11.6 µM (active) and the cell number change is -19.6%. Take `O=C(Cn1cnc2ccccc2c1=O)c1ccccc1`: the “lipid storage change, negative = inhibition” value is 3.76% (inactive) and the cell number change was -5.21%.

Take `Cc1cccc(-n2ncc3c2CCCC3NC(=O)CCN2CCCO2)c1C` (centres undefined): the “lipid storage change, negative = inhibition” value was -7.74% (inactive) and the cell number change was -19.9%. For `N#Cc1ccc(C(=O)OCCCc2cc3ccccc3c(=O)o2)cc1`, in that order: 9.51% (inactive) and 18%. On to `Cc1ccc(Cn2nc(C)c(NC(=O)CCCn3nc([N+](=O)[O-])c(Cl)c3C)c2C)cc1`, for which the Potency is 8.2 µM (active) and the cell number change is -28.1%.

For the compound `COc1ccc(CNC(=O)C2(c3ccc(Cl)cc3)CC2)cc1`, the “lipid storage change, negative = inhibition” value was 19.7% (inactive) and the cell number change is 15.2%. Regarding `Cn1nccc1C(=O)N/N=C/c1c(O)ccc2ccccc12`, the Potency was 14.6 µM (active) and the cell number change was -2.67%. Turning to `CCOC(=O)[C@H]1[C@H]2COc3ccc(OC)cc3[C@@H]2N2C(=O)c3ccc(Cl)cc3NC(=O)[C@@]12C`, the Potency is 4.11 µM (active) and the cell number change was -6.2%.

`COc1ccc(S(=O)(=O)N2CCOC2CNC(=O)C(=O)NCC(C)C)cc1` (centres undefined): the compound was classed as inactive and the cell number change was found to be -19.7%. For the compound `CCOc1ccc(NC(=O)CSc2nc3ccccc3nc2N2CCOCC2)cc1`, the Potency is 20.6 µM (active) and the cell number change is -28%.

For `COc1ccc(C2CCCN2C(=O)Nc2ccc(Cl)cc2)cc1OC` (centres undefined), the “lipid storage change, negative = inhibition” value is -5.01% (inactive) and the cell number change is -6.06%. Regarding `Cc1cc(NC(=O)CCC(=O)N(CC(=O)NCC2CCCO2)c2ccc3c(c2)OCCO3)no1` (centres undefined), the result was inactive and the cell number change was 10.4%.

Take `N#C/C(=C/c1ccc(C(=O)O)cc1)C(=O)Nc1ccccc1`: the “lipid storage change, negative = inhibition” value is -13.8% (inactive).

Consider `CCOC(=O)c1cc(C)sc1NC(=O)CN1CCN(C(=O)c2ccco2)CC1`, for which the compound was called inactive and the cell number change is 16.2%. For `CC(=O)N/C(=C\c1ccccc1)C(=O)OCC(=O)N(C)C1CCCCC1`, in that order: “inactive” and 11.6%. As for `COC(=O)C1=CN(c2cccc(C)c2)C=C(C(=O)OC)C1c1cc(OC)c(O)c([N+](=O)[O-])c1`, the Potency is 25.9 µM (active) and the cell number change is -3.94%. As for `COc1ccccc1NC(=O)C1CCCN(c2cnccn2)C1` (centres undefined), the result was inactive and the cell number change worked out at 17.3%. For `CCOC(=O)/C(C#N)=C/c1cc2cc(C)c(C)cc2nc1Cl`, the “lipid storage change, negative = inhibition” value is 18.6% (inactive) and the cell number change is -0.849%. In the case of `COc1ccccc1NC(=O)C(C/C=C(/C)Cl)C(C)=O` (centres undefined), the “lipid storage change, negative = inhibition” value was 9.77% (inactive) and the cell number change is 12.3%.

As for `Cc1ccc(NC(=O)CCc2c(C)nn(-c3ccc(N4CCCCC4)nn3)c2C)cc1`, the result was inactive. As for `CC(C)CNC(=O)CSc1nnc(-c2ccccn2)n1Cc1ccccc1`, the “lipid storage change, negative = inhibition” value is 0.755% (inactive) and the cell number change was -1.23%. For `O=C(O)C1CC=CCC1C(=O)Nc1ccccc1` (centres undefined), the compound was classed as inactive. `CC(=O)c1sc(Nc2ccc(C)cc2)nc1C`: the “lipid storage change, negative = inhibition” value was 3.82% (inactive) and the cell number change was 7.99%. In the case of `Cc1c(C(=O)Nc2ccc(OC(F)(F)F)cc2)sc2nc3n(c(=O)c12)CCC3`, the “lipid storage change, negative = inhibition” value was -11.7% (inactive) and the cell number change worked out at 2.69%. Turning to `O=C(COC(=O)Cc1ccccc1F)Nc1cc(S(=O)(=O)N2CCOCC2)ccc1N1CCCC1`, the “lipid storage change, negative = inhibition” value was 0.102% (inactive) and the cell number change is 0.15%. On to `O=C1c2cccc3cccc(c23)C(=O)N1c1cccnc1`, for which the “lipid storage change, negative = inhibition” value is -3.65% (inactive) and the cell number change was -10.8%. For `COC(=O)c1sc(=S)n(-c2cccc(Cl)c2)c1N`, in that order: 10.6% (inactive) and -15.4%. The matching figures for `O=C(Nc1ccc(Cl)cc1)Nc1nnc(Cc2ccc([N+](=O)[O-])cc2)s1`: 7.97% (inactive) and 3.06%. The matching figures for `Cc1nc(C)n(C(C)CC(=O)O)n1` (centres undefined): -5.06% (inactive) and -20%.

Regarding `CC1CC(C)CN(C(=O)COC(=O)Cc2c[nH]c3ccccc23)C1` (centres undefined), the compound was classed as inactive. Take `N#Cc1ccc(C(CC(=O)O)N2Cc3ccccc3C2=O)cc1` (centres undefined): the “lipid storage change, negative = inhibition” value is 1.6% (inactive) and the cell number change turned out to be 6.48%.

In the case of `COc1ccc(CNc2ncccn2)cc1OC`, the “lipid storage change, negative = inhibition” value was -2.64% (inactive) and the cell number change was found to be 2.02%. Take `O=C(Cc1ccccc1)N/N=C/c1ccc[nH]1`: the “lipid storage change, negative = inhibition” value was 1.93% (inactive) and the cell number change turned out to be 7.79%. On to `Cc1ccc(N2CC(C(=O)NCCS(=O)(=O)N3CCN(c4ccc(F)cc4)CC3)CC2=O)cc1` (centres undefined), for which the Potency is 2.06 µM (active) and the cell number change is -2.39%.

As to `O=C(NCCC1CCCCN1S(=O)(=O)c1ccc(F)cc1)C(=O)NC1CC1` (centres undefined), the result was inactive. Consider `O=C(N/N=C/c1cccc(F)c1)c1csc2c1CCCC2`, for which the “lipid storage change, negative = inhibition” value is 2.18% (inactive) and the cell number change was found to be 1.41%. Consider `CCOc1cc(C2C(C#N)=C(N)OC(C)=C2C(C)=O)cc(Br)c1O` (centres undefined), for which the Potency was 8.2 µM (active). For `COc1ccc(NC(=O)N2CCCC(C(=O)NC(C)C)C2)cc1` (centres undefined), the “lipid storage change, negative = inhibition” value was 11.9% (inactive) and the cell number change was 10.2%. As for `CCC(C(=O)NCc1ccco1)N(C(=O)CNS(=O)(=O)c1ccc(C)cc1)c1ccccc1F` (centres undefined), the Potency is 1.16 µM (active) and the cell number change amounted to 11.8%. As to `O=C(O)c1oc2ccc(Br)cc2c1-n1cccc1`, the result was inactive.
